The panel holds about 83,000 compounds, 20% with a hit somewhere; the sample as a whole holds those more often.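 Each cell line was grown in a 96-well plate and treated with one concentration of compound for 48 hours. Values below 10 were considered active.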 A number with no mark means an inactive call. Calls of active or inactive are those of the source.
Columns and labels:
Assay in all cases: NCI-60 one-dose screen, 48 h (100 = growth as untreated, 0 = no growth, -100 = all killed)
NCI-H226 lung = conditions: 10 µM unless noted
NCI-H322M lung = conditions: 10 µM unless noted
HOP-62 NSCLC = conditions: 10 µM unless noted
NCI-H460 lung = conditions: 10 µM unless noted
HOP-92 NSCLC = conditions: 10 µM unless noted
786-0 renal = conditions: 10 µM unless noted
COLO 205 colon = conditions: 10 µM unless noted
K-562 leukemia = conditions: 10 µM unless noted
MALME-3M melanoma = conditions: 10 µM unless noted
MDA-MB-231 breast = conditions: 10 µM unless noted
SF-268 CNS = conditions: 10 µM unless noted
SF-295 CNS = conditions: 10 µM unless noted
SF-539 CNS = conditions: 10 µM unless noted
UACC-257 melanoma = conditions: 10 µM unless noted
M14 melanoma = conditions: 10 µM unless noted
A549/ATCC NSCLC = conditions: 10 µM unless noted
DU-145 prostate = conditions: 10 µM unless noted
RXF 393 renal = conditions: 10 µM unless noted
NCI-H522 lung = conditions: 10 µM

Compound	growth (NCI-H226 lung)	growth (NCI-H322M lung)	growth (HOP-62 NSCLC)	growth (NCI-H460 lung)	growth (HOP-92 NSCLC)	growth (786-0 renal)	growth (COLO 205 colon)	growth (K-562 leukemia)	growth (MALME-3M melanoma)	growth (MDA-MB-231 breast)	growth (SF-268 CNS)	growth (SF-295 CNS) [%]	growth (SF-539 CNS)	growth (UACC-257 melanoma)	growth (M14 melanoma)	growth (A549/ATCC NSCLC)	growth (DU-145 prostate)	growth (RXF 393 renal)	growth (NCI-H522 lung) [%]
COc1cc2c(cc1OC)C(=O)/C(=C/c1cccc(OCC(=O)c3ccccc3)c1)C2	86.1%	75%	105%	90.4%	40.9%	91.2%	119%	43.8%	145%	97.9%	94.9%	104	78.2%	95.4%	96.3%	–	–	–	–
c1ccc(COc2ccc(Nc3ncnc4c3cnn4-c3ccccc3)cc2)cc1	103%	84.1%	104%	93.7%	–	100%	107%	90.3%	92.8%	101%	108%	107	99.6%	121%	101%	104%	104%	102%	–
CNc1nc(NC2CCCC2)nc(Sc2ccc(OC)cc2)n1	46.4% [100 µM]	68.5% [100 µM]	53.4% [100 µM]	10.2% [100 µM]	-42.7% [100 µM] (active)	13% [100 µM]	22.5% [100 µM]	9.58% [100 µM] (active)	-11.9% [100 µM] (active)	-30.9% [100 µM] (active)	25.7% [100 µM]	–	49.2% [100 µM]	31.4% [100 µM]	16.7% [100 µM]	–	26.5% [100 µM]	32% [100 µM]	–
Nc1ccn(C2O[C@H](CO)[C@@H](O)[C@@H]2O)c(=O)n1 (stereo partly drawn)	34.3%	62.6%	26.7%	6.43% (active)	53.8%	10.2%	57.3%	62.4%	57.2%	68.8%	34%	50.8	72.4%	54.5%	-15.7% (active)	–	29.6%	83.4%	–
CC1CC=CCC1C1OCC(C)(C)CO1 (stereo not drawn)	99.9%	105%	89.3%	109%	106%	97.6%	111%	102%	109%	112%	106%	–	95.5%	97%	101%	96.7%	108%	103%	–
C[C@H]1c2cccc(O)c2C(O)=C2C(=O)[C@]3(O)C(O)=C(C(N)=O)C(=O)[C@@H](N(C)C)[C@@H]3[C@@H](O)[C@@H]21	69.2%	44.2%	51.8%	35.9%	24.3%	50.7%	67.8%	37.9%	27.8%	74.6%	28.2%	19.2	25.6%	57.7%	32.1%	–	47.7%	58.3%	45.4
N#CC1c2ccccc2C=CN1C(=O)N(c1ccccc1)c1ccccc1 (stereo not drawn)	95.9%	103%	101%	101%	45.6%	95.5%	-41.6% (active)	5.35% (active)	–	70.6%	79.6%	67.7	109%	-1.11% (active)	42.5%	91.4%	42.9%	2.13% (active)	–
CC(C)=CCCC(C)c1ccc(C)c2c1OCN(CC1CCNCC1)C2 (stereo not drawn)	103%	99.1%	95.4%	24.6%	12.3%	-60.1% (active)	75.9%	0.575% (active)	94.1%	68.8%	93%	98.7	76.9%	24.6%	-95.4% (active)	–	93.9%	55.2%	–
CCOC(=O)/C(=C/CC/C(C)=C/CC/C(C)=C/CCc1ccoc1)CC(=O)N1CCCCC1	73%	-91.8% (active)	–	-56.4% (active)	-11.2% (active)	86.3%	1.9% (active)	18.1%	15.2%	-21.9% (active)	66.4%	33	76.3%	12.7%	31.4%	5.91% (active)	62.8%	77.8%	–
c1ccc(N2c3nc4ccccc4cc3Sc3cc4ccccc4nc32)nc1	84.9%	83.6%	90.8%	111%	39%	92.9%	141%	85.7%	–	68.4%	80.8%	96.1	111%	87.8%	109%	–	–	–	98.1
CCOc1cc(/C=C/C(=O)CC(=O)/C=C/c2ccc(OC(=O)CNc3nc4ccc(OC)cc4s3)c(OCC)c2)ccc1OC(=O)CNc1nc2ccc(OC)cc2s1	64.5%	88.6%	63.9%	57.5%	90.9%	32.2%	109%	2.04% (active)	94.4%	64.5%	26%	63.5	3.65% (active)	67.6%	21.1%	48.2%	15.5%	-29.9% (active)	–
CCSc1nc(-c2ccco2)n2nc(-c3ccco3)cc2n1	90.7%	117%	–	92.1%	89.6%	111%	114%	116%	116%	88.1%	113%	101	100%	102%	121%	–	118%	101%	–
CN(C)c1ncnc2c1ncn2C1CCCCO1 (stereo not drawn)	98.5%	98.9%	110%	113%	71%	99.4%	98.3%	102%	101%	106%	106%	116	103%	106%	105%	104%	115%	114%	–
c1ccc(Nc2ccc(Nc3nc(-c4ccccc4)nc4ccccc34)cc2)cc1	81.2%	90.5%	79.8%	83.4%	134%	65.7%	78.5%	6.16% (active)	109%	63%	93.6%	55.9	86.2%	100%	76%	63.2%	75.1%	83%	–
Cc1[nH]ccc2cc3nc4ccccc4c3cc12	27.2%	19.2%	34.4%	8.56% (active)	31.9%	44.7%	-5.37% (active)	12.1%	29.8%	26.3%	40%	20.1	34%	39.9%	38%	14.6%	34.4%	17.5%	–
CCCCCCCSc1ncnc2[nH]ncc12	77.4%	93.9%	95.7%	103%	-2.1% (active)	76.3%	93.9%	88.8%	120%	84.4%	82.3%	–	87.5%	104%	109%	101%	89.5%	61.2%	–
N#Cc1c(-c2ccccc2)cc(-c2ccccc2)n(CCC(=O)O)c1=O	69.2%	91.2%	51.9%	45.3%	–	62.6%	61.2%	14.7%	51.4%	58.9%	67.4%	37.3	62.5%	55.5%	25.5%	46.6%	81.5%	53%	–

— PubChem BioAssay (NCI)
